Reference: PubChem BioAssay AID2551 (National Center for Advancing Translational Sciences (NCATS), 2010)
The whole screen tested about 310,000 compounds, of which about 17,000 (5.5%) were called active. About 11% were inconclusive and are not listed. Only a selection was taken, and actives are over-represented in it overall. Values without a mark were called inactive. The call rests on the fitted dose curve; in most records, active means well fitted inhibition curve with a large enough effect; inconclusive means small, poorly fitted or top-dose-only effect, or effect the other way; inactive means no such curve, though single readings can be large or run the other way.

target: Nuclear receptor ROR-gamma (Mus musculus) (UniProt P51450); assay: qHTS for inhibitors of ROR gamma transcriptional activity; conditions: Drosophila S2 Gal4-RORgamma UAS-luciferase reporter, 20 h; series mostly up to 53.6 µM; activity change, negative = inhibition: at the top concentration; further: nearly all actives have a fitted effect of over 60% in size
Sequence (P51450 whole entry, looked up, the tested form may be a part): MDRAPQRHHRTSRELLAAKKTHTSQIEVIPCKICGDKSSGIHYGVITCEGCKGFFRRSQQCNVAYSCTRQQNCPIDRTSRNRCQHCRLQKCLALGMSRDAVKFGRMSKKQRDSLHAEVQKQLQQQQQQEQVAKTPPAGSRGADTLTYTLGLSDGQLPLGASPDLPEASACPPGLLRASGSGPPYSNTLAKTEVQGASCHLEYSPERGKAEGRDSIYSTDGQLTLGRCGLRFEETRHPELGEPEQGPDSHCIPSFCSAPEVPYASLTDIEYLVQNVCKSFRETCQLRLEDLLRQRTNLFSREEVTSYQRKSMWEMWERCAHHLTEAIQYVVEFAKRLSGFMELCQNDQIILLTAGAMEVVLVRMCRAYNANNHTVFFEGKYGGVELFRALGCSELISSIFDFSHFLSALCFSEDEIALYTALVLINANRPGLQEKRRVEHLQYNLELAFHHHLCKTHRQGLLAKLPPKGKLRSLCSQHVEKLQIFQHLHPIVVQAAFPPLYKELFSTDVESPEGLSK
How it was run: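 ROR gamma transcriptional activity was tracked as Gal4-UAS luciferase output in stably transfected Drosophila Schneider cells, with compound added 1 hr before 700 uM copper sulfate induction and a 20 hr ambient-temperature incubation.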
On the % scale 0 is the no-effect control and ±100 the full control effect; potency means the concentration at half of the fitted maximal effect.

First: Cc1[nH]c2ccccc2c1C(=O)CN1CC(C)CC(C)C1 (stereo not given)
Second: COc1ccc2[nH]c(C(=O)N3CCN(C)CC3)c(C)c2c1
The “activity change, negative = inhibition” value of the first is lower: -3.29% for the first, 11.6% for the second.

Compared with `O=C(O)C1CCCN1S(=O)(=O)c1ccc(Br)cc1` (stereo not given), `CC1=C(C(=O)OC(C)(C)C)C(c2ccc(Br)cc2)NC(=O)N1CCCC(=O)O` (stereo not given) is lower in “activity change, negative = inhibition” value: 6.41% for the first, -10.5% for the second.

Compared with `O=C(CN(C(=O)c1nsc(Cl)c1Cl)c1cccc(F)c1)NC1CCCC1`, `COc1ccc(-n2cnc3cc(C(=O)NC4CCCC4)ccc32)cc1` is higher in “activity change, negative = inhibition” value: -2.43% for the first, 22.4% for the second.

Compared with `COc1ccccc1OCc1nnc(SCC(N)=O)n1-c1ccccc1`, `COCCCNC(=S)NNC(=O)C(O)(c1ccccc1)c1ccccc1` is lower in “activity change, negative = inhibition” value: 7.44% for the first, -39.9% for the second.

First: Cc1cc(C2=NNC(=Nc3ccc(S(=O)(=O)N4CCOCC4)cc3)SC2)c(C)n1CC1CCCO1 (stereo not given)
Second: Cc1cccc(NS(=O)(=O)c2ccc(C(=O)NCC(C)(C)N3CCOCC3)cc2)c1C
The “activity change, negative = inhibition” value of the first is lower: 9.62% for the first, 35.2% for the second.

First: O=C(O)c1ccccc1NC(=O)c1ccccc1-c1ccccc1C(=O)O
Second: COc1ccc(/C=C(/NC(=O)c2ccccc2)C(=O)Nc2cccc(C(=O)O)c2)cc1
The “activity change, negative = inhibition” value of the first is higher: -14.3% for the first, -28.5% for the second.

First: CC1CN(S(=O)(=O)c2cccc(C(F)(F)F)c2)CN1C(=O)N1CCOCC1 (stereo not given)
Second: COc1cccc(C(=O)Nc2nnc(S(=O)(=O)N3CCOCC3)s2)c1
The “activity change, negative = inhibition” value of the first is lower: -13.4% for the first, 9.48% for the second.

First: COc1ccc2[nH]c3c(C)c4cc[n+](C)cc4c(C)c3c2c1
Second: COC(=O)c1ccc2c(C(C)(C)O)c(C(C)(C)O)[nH]c2c1
The “activity change, negative = inhibition” value of the first is lower: -25% for the first, 44.3% for the second.

Going from `COc1ccc(NC(=O)c2cccc3c2C(=O)N(CC2CCCO2)C3)cc1OC` (stereo not given) to `COc1ccc(CNC(=O)/C(C#N)=C/c2cccc(OC)c2OC)cc1`, the “activity change, negative = inhibition” value falls from -8.76% to -22.3%.

First: COc1ccc(OCCCCN2CCC(C)CC2)cc1
Second: CCCNC(=S)N1CCC(NC(=O)c2ccc(OC)cc2)CC1
The “activity change, negative = inhibition” value of the first is lower: 3.61% for the first, 25.5% for the second.

Going from `O=C1COc2ccc(S(=O)(=O)Nc3ccc(OC(F)(F)F)cc3)cc2N1` to `CC(NC(=S)Nc1ccc(S(N)(=O)=O)cc1)c1ccc2c(c1)OCO2` (stereo not given), the “activity change, negative = inhibition” value rises from -17.3% to 23.8%.

Going from `C/C(=N\NC(=O)c1cccnc1)c1ccc(-c2ccccc2)cc1` to `O=C(N/N=C/c1cccc(OC(=O)c2ccc([N+](=O)[O-])cc2)c1)c1cccnc1`, the “activity change, negative = inhibition” value falls from -0.938% to -6.76%.

Compared with `C/C(=N\NC(=O)c1ccccc1C)c1ccc(N2CCOCC2)cc1`, `COc1ccc(C(=O)NC2CCN(C(=S)NCCc3ccccc3)CC2)cc1` is lower in “activity change, negative = inhibition” value: 8.86% for the first, -2.05% for the second.

Compared with `CNC(=O)C(NC(=O)c1ccccc1)=C(C)C`, `CC(=O)NC(=O)c1ccccc1O` is lower in “activity change, negative = inhibition” value: 4.05% for the first, -0.919% for the second.

Compared with `Cn1c(=O)c2c(SCC(=O)NCC3CCCO3)nc(CC(C)(C)C)nc2n(C)c1=O` (stereo not given), `Cn1c(=O)n(C)c2cc(/C=N/NC(=O)c3cccc(Br)c3)ccc21` is lower in “activity change, negative = inhibition” value: 1.36% for the first, -10.1% for the second.

First: COC(=O)c1c(NC(=O)C2CC(C)=C(C)CC2C(=O)O)sc2c1CCCCC2 (stereo not given)
Second: Cc1ccc(S(=O)Cc2ccc(C(=O)N3CCN(C4CCCCC4)CC3)o2)cc1 (stereo not given)
The “activity change, negative = inhibition” value of the first is higher: 36.4% for the first, -17% for the second.

First: COc1ccc(CCNS(=O)(=O)c2cn(C)nc2C)cc1
Second: CCNC(=O)CCc1nc(-c2ccc(C)cc2)no1
The “activity change, negative = inhibition” value of the first is lower: 0.968% for the first, 34.1% for the second.

Going from `CCOC(=O)C1CCN(C(=O)COc2cccc3ccccc23)CC1` to `CC(NC(=O)CNC(=O)Cc1cccc2ccccc12)c1ccc(S(N)(=O)=O)cc1` (stereo not given), the “activity change, negative = inhibition” value rises from 24.6% to 31%.

Compared with `O=C1CCC(C(=O)Nc2ccc(OC(F)F)cc2)N1` (stereo not given), `COC(=O)c1ccc(OC(=O)c2cnccn2)cc1` is higher in “activity change, negative = inhibition” value: 5.33% for the first, 41.2% for the second.

First: Cc1ccc(N2C(=O)S/C(=C/c3cn(C)c4ccccc34)C2=O)cc1
Second: Cc1ccc(CNC(=O)[C@@H](NC(=O)Cc2ccccc2)C(C)C)cc1
The “activity change, negative = inhibition” value of the first is higher: 20.9% for the first, 2.05% for the second.

Going from `Cc1ccc(N=C2NC(=O)/C(=C/C=C/c3ccco3)S2)cc1C` to `Cc1ccc(C)c(N2CCN(C(=O)Cn3ncn4cccc4c3=O)CC2)c1`, the “activity change, negative = inhibition” value rises from -26.3% to 1.67%.

Going from `COc1ccc(CSc2nnnn2-c2ccc(O)cc2)cc1F` to `Cn1nccc1C(=O)NC1CCCc2c1cnn2-c1ccc(F)cc1F` (stereo not given), the “activity change, negative = inhibition” value falls from 7.32% to -27%.

First: C#CCOc1ccccc1/C=C1/C(=O)ON=C1C
Second: Cc1cccc(OCC(=O)NCCNC(=O)c2cccnc2)c1
The “activity change, negative = inhibition” value of the first is higher: 4.49% for the first, -13.4% for the second.

Going from `CN1CCN(C(=O)CCc2nc(-c3ccc(Cl)cc3)no2)CC1` to `Cc1c(Cl)c([N+](=O)[O-])nn1CC(=O)NCCCN1CCOCC1`, the “activity change, negative = inhibition” value falls from 22.4% to 4.93%.

Going from `COc1cccc(NC(=O)[C@H](Cc2c[nH]c3ccccc23)NC(=O)[C@@H]2Cc3ccccc3CN2)c1` to `C[C@H](NC(=O)C1CC(=O)N(c2ccc3c(c2)OCO3)C1)C(=O)NCc1ccco1` (stereo not given in full), the “activity change, negative = inhibition” value falls from 13.9% to -2.28%.

Going from `Cc1cc(-c2cccs2)nc(-n2cccc2)n1` to `Cc1cc2nc(C(F)(F)F)cc(-c3cccs3)n2n1`, the “activity change, negative = inhibition” value falls from 0.7% to -17.8%.

Compared with `CCCOc1cccc(C(=O)NCCCNC(=O)c2cccnc2)c1`, `O=C(CCc1ccccc1)NNC(=O)c1ccc(Br)cc1` is lower in “activity change, negative = inhibition” value: 22.3% for the first, -0.842% for the second.

Compared with `COCCCNC(=O)c1c(F)c(F)c(F)c(F)c1F`, `N#C/C=C/N1CCN(Cc2ccc3c(c2)OCO3)CC1` is higher in “activity change, negative = inhibition” value: -20.7% for the first, 1.29% for the second.

With `NS(=O)(=O)c1cccc(NC(=O)CC23CC4CC(CC(Br)(C4)C2)C3)c1` the “activity change, negative = inhibition” value was 15.7%.

With `C=CCn1c(C)cc(C2=NNC(=NCC)SC2)c1C` the Potency was 0.562 µM (active).
`COc1ccc2[nH]c(=S)cc(C)c2c1` was tested, and the Potency was 7.08 µM (active).
With `CC(C)=C(NC(=O)c1ccccc1)C(=O)N/N=C(\C)c1ccccc1O` the Potency was 0.891 µM (active).
`C/C(=N\NC(=O)c1ccoc1C)c1ccccc1O` was tested, and the Potency was 0.158 µM (active).
`CC(NC(=S)Nc1ccc(OC(F)F)cc1)c1ccc(F)cc1` (stereo not given) was tested, and the Potency was 3.16 µM (active).
With `Cc1cccc(N=C2NC(=O)/C(=C/c3cn(C)c4ccccc34)S2)c1` the Potency was 12.6 µM (active).
With `COc1cc(/C=N/NC(=O)c2cccnc2)ccc1OC(=O)c1cccc(Br)c1` the Potency was 11.2 µM (active).
In the case of `CCNC(=O)CCc1nc(-c2ccc(C(C)(C)C)cc2)no1`, the Potency is reported as 0.0447 µM (active).
`CC(C)(C)Nc1c(-c2cccs2)nc2ccccn12` was tested, and the Potency was 6.31 µM (active).
In the case of `COc1ccc(C(=O)NC(=S)NC2CCCCC2)cc1`, the Potency is reported as 2.82 µM (active).
In the case of `COc1ccc(C(=O)NC(=S)NNC(=O)CCc2ccccc2)cc1`, the Potency is reported as 4.47 µM (active).
In the case of `COCCCNC(=S)NC(=O)c1ccccc1`, the Potency is reported as 12.6 µM (active).
With `Cc1cccc(OCCNC(=S)NC(=O)c2cccnc2)c1` the Potency was 10 µM (active).
